± gives the standard deviation of the averaged measurements.

The test system of assay [1] is DLD1. The experiment in a line: cell viability (CellTiter-Glo) relative to plate median (fraction of plate median); higher = more viable cells. The settings on record: 5 µM; treatment time 24 h; reporter: 7TFP. Put shortly: (§1)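 On parallel plates, a Tecan F500 reader recorded either firefly luciferase or CellTiterGlo luminescence. The plates held colorectal cancer cells stably transduced with lentiviral TCF/Wnt firefly luciferase reporters (7TFP or TCF4/Wnt), seeded in 384-well format and treated 24 h later with library compounds at a final 5 µM for 24 h. Per-well signals were normalised to the plate median (webcellHTS2, additive, no log transformation), and two independent replicates were averaged.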
In general terms: Cellular ATP, detected with luciferase, serves as a proxy for viable cell number.

The subject of assay [2] is HCT116. The description is as above. The settings on record: 5 µM; treatment time 24 h; reporter: TCF4/Wnt. Put shortly:
as §1

Assay [3] relates to SW480. Described as above. The settings on record: 5 µM; treatment time 24 h; reporter: 7TFP. Put shortly:
as §1

The test system of assay [4] is DLD1. Briefly: TCF/Wnt firefly luciferase reporter signal relative to plate median (fraction of plate median); higher = higher Wnt reporter signal. The settings on record: 5 µM; treatment time 24 h; reporter: 7TFP. Put shortly:
as §1
Background: In a reporter assay the amount or activity of a reporter protein is the signal.

In assay [5] the test system is SW480. The assay is described as above. The settings on record: 5 µM; treatment time 24 h; reporter: 7TFP. Put shortly: as §1

Turning to `CC(=O)OCC(=O)[C@@]12OC(C)(C)O[C@@H]1C[C@H]1[C@@H]3C[C@H](F)C4=CC(=O)C=C[C@]4(C)[C@@]3(F)[C@@H](O)C[C@@]12C`, the cell viability in assay [1] is 1.01 ± 0.023; in assay [2], 1 ± 0.05; in assay [3], 0.969 ± 0.044. Also, the “TCF/Wnt firefly luciferase reporter signal” value in assay [4] was 1.03 ± 0.072; in assay [5] it was 1.06 ± 0.093.

As for `O=c1c(O)c(-c2ccc(O)c(O)c2)oc2c(O[C@@H]3O[C@H](CO)[C@@H](O)[C@H](O)[C@H]3O)c(O)cc(O)c12`, the results for the cell viability in assay [1], in assay [2] and in assay [3] were 0.99 ± 0.057, 0.905 ± 0.22 and 0.976 ± 0.033, respectively. The “TCF/Wnt firefly luciferase reporter signal” value in assay [4] was 1.1 ± 0.078; in assay [5], 0.997 ± 0.061.

Regarding `CCCCCCCCNC(C)C(O)c1ccc(SC(C)C)cc1` (stereo not given), the cell viability in assay [1] came out at 0.978 ± 0.021; in assay [2] it was 1.05 ± 0.042; in assay [3] it was 1.02 ± 0.03. Besides, the figures for the “TCF/Wnt firefly luciferase reporter signal” value in assay [4] and in assay [5] were 1.08 ± 0.099 and 1.09 ± 0.085, respectively.

On to `COc1ccc(-c2cc(C(F)F)nn2-c2ccc(S(N)(=O)=O)cc2)cc1F`, for which the cell viability in assay [1] was determined as 0.869 ± 0.086; in assay [2], 1.01 ± 0.014; in assay [3] it was 1.04 ± 0.057. Moreover, the “TCF/Wnt firefly luciferase reporter signal” value came out at 0.983 ± 0.025 in assay [4] and 0.995 ± 0.078 in assay [5].

On to `CN(C)CCCN1c2ccccc2Sc2ccc(Cl)cc21`, for which the cell viability in assay [1] stood at 1.02 ± 0.054; in assay [2], 0.957 ± 0.047; in assay [3], 1.09 ± 0.14. The “TCF/Wnt firefly luciferase reporter signal” value in assay [4] turned out to be 0.928 ± 0.12; in assay [5], 0.821 ± 0.13.

In the case of `COc1cc(C)c2c(c1C=O)Oc1c(c(C)c(O)c3c1C(O)OC3=O)OC2=O` (stereo not given), the cell viability in assay [1] was found to be 0.951 ± 0.015; in assay [2], 0.956 ± 0.028; in assay [3], 1.06 ± 0.014. The “TCF/Wnt firefly luciferase reporter signal” value turned out to be 0.949 ± 0.16 in assay [4] and 0.927 ± 0.077 in assay [5].

Consider `Oc1ncnc2[nH]ncc12`, for which the cell viability in assay [1] worked out at 0.939 ± 0.063; in assay [2] it was 1.05 ± 0.12; in assay [3], 1.07 ± 0.057. Moreover, the “TCF/Wnt firefly luciferase reporter signal” value in assay [4] was 1.03; in assay [5] it was 0.961 ± 0.11.

Turning to `O=c1oc(CO)c(CO)c2cccc(O)c12` [8-hydroxy-3,4-bis-(hydroxymethyl)-isocumarin], the cell viability in assay [1] came out at 0.91 ± 0.03; in assay [2] it was 0.981 ± 0.098; in assay [3], 0.967 ± 0.038. Also, the “TCF/Wnt firefly luciferase reporter signal” value came to 1.09 ± 0.092 in assay [4] and 1.05 ± 0.057 in assay [5].

Turning to `COc1ccc(-c2coc3cc(O)ccc3c2=O)c(OC)c1`, the cell viability was found to be 0.989 ± 0.016 in assay [1], 1.01 ± 0.067 in assay [2] and 1.04 ± 0.05 in assay [3]. The “TCF/Wnt firefly luciferase reporter signal” value came out at 1.035 ± 0.0071 in assay [4] and 1.01 ± 0.064 in assay [5].

Turning to `Cc1cn[nH]c1`, the cell viability was 0.959 ± 0.021 in assay [1], 0.939 ± 0.018 in assay [2] and 1.01 ± 0.021 in assay [3]. Also, the figures for the “TCF/Wnt firefly luciferase reporter signal” value in assay [4] and in assay [5] were 0.768 and 0.892 ± 0.11, respectively.

Regarding `COC(=O)/C=C/c1ccc(O)c(O)c1` [Caffeic acid methylester], the cell viability in assay [1] was found to be 0.918 ± 0.079; in assay [2] it was 0.987 ± 0.12; in assay [3], 0.979 ± 0.072. The “TCF/Wnt firefly luciferase reporter signal” value amounted to 1.02 ± 0.098 in assay [4] and 1.04 ± 0.087 in assay [5].

In the case of `C[C@@H]1OC(=O)C2=C1O[C@@H]1[C@@H](O)[C@]3(O)CCCC[C@H]3[C@](C)(C2=O)[C@@H]1C` [Dihydrotetrodecamycin], the cell viability worked out at 1.08 ± 0.057 in assay [1], 1.05 ± 0.071 in assay [2] and 1.065 ± 0.0071 in assay [3]. Further, the results for the “TCF/Wnt firefly luciferase reporter signal” value in assay [4] and in assay [5] were 1.08 ± 0.15 and 1.04 ± 0.069, respectively.

On to `CN(C)CCCC1(c2ccc(F)cc2)OCc2cc(C#N)ccc21` (stereo not given), for which the cell viability in assay [1] came to 1.02 ± 0.044; in assay [2], 1.01 ± 0.061; in assay [3], 0.996 ± 0.048. Moreover, the “TCF/Wnt firefly luciferase reporter signal” value in assay [4] turned out to be 0.964 ± 0.0014; in assay [5], 1.01 ± 0.1.

As for `C[C@@H]1CC[C@H]2C(C)(C)[C@H]3C[C@@]12CC[C@@]3(C)O`, the values for the cell viability in assay [1], in assay [2] and in assay [3] were 1.02 ± 0.029, 1.07 ± 0.057 and 1.03 ± 0.021, respectively. Moreover, the “TCF/Wnt firefly luciferase reporter signal” value in assay [4] turned out to be 1.03 ± 0.014; in assay [5] it was 0.94 ± 0.083.

As for `CCN(CC)CCNC(=O)c1cc(Cl)c(N)cc1OC`, the cell viability in assay [1] was found to be 1 ± 0.037; in assay [2], 1.04 ± 0.066; in assay [3], 0.993 ± 0.025. Also, the “TCF/Wnt firefly luciferase reporter signal” value in assay [4] worked out at 1.14 ± 0.05; in assay [5] it was 1 ± 0.069.

As to `CNc1ccccc1C(=O)N1CCc2c([nH]c3ccccc23)C1=O`, the values for the cell viability in assay [1], in assay [2] and in assay [3] were 1.03 ± 0.043, 0.996 ± 0.1 and 0.994 ± 0.0085, respectively. Moreover, the “TCF/Wnt firefly luciferase reporter signal” value in assay [4] is 1.14; in assay [5], 1.09 ± 0.14.

Regarding `CC(C)C[C@@H]1NC(=O)[C@H](CCCN)NC(=O)[C@H](C(C)C)NC(=O)[C@H](Cc2ccc(O)cc2)N[C@@H](CCC(=O)O)C(=O)N[C@@H](CC(N)=O)C(=O)[C@@H](Cc2ccccc2)NC(=O)[C@H](Cc2ccccc2)NC(=O)[C@@H]2CCCN2C(=O)[C@@H](Cc2ccccc2)NC1=O`, the cell viability turned out to be 0.894 ± 0.091 in assay [1], 0.71 ± 0.072 in assay [2] and 0.486 ± 0.082 in assay [3]. Moreover, the “TCF/Wnt firefly luciferase reporter signal” value in assay [4] was 0.685 ± 0.041; in assay [5], 0.469 ± 0.1.

Turning to `NNc1nncc2ccccc12`, the figures for the cell viability in assay [1], in assay [2] and in assay [3] were 1.055 ± 0.0071, 1.06 ± 0.057 and 1.055 ± 0.0071, respectively. The “TCF/Wnt firefly luciferase reporter signal” value in assay [4] worked out at 1.23 ± 0.25; in assay [5], 1.28 ± 0.17.

As to `CC(=O)O[C@H]1C[C@@]2(C)[C@@H](C[C@@H](O)[C@H]3[C@@]4(C)CC[C@@H](O)[C@@H](C)[C@@H]4CC[C@@]32C)/C1=C(\CCC=C(C)C)C(=O)O`, the cell viability in assay [1] turned out to be 1.04 ± 0.05; in assay [2], 1 ± 0.054; in assay [3] it was 1.04 ± 0.028. The results for the “TCF/Wnt firefly luciferase reporter signal” value in assay [4] and in assay [5] were 1.12 ± 0.05 and 1.06 ± 0.064, respectively.

For the compound `Cc1c(NC(=O)c2cccnc2)c(=O)n(-c2ccccc2)n1C`, the cell viability in assay [1] was 1.01; in assay [2], 1.1 ± 0.042; in assay [3], 0.981 ± 0.015. For the same compound, the “TCF/Wnt firefly luciferase reporter signal” value in assay [4] amounted to 1.06 ± 0.17; in assay [5], 1 ± 0.037.

In the case of `CCN1CCN(c2cc3c(cc2F)c(=O)c(C(=O)O)cn3C2CC2)CC1`, the cell viability is 1.01 ± 0.05 in assay [1], 0.907 ± 0.038 in assay [2] and 0.921 ± 0.03 in assay [3]. Further, the entries for the “TCF/Wnt firefly luciferase reporter signal” value in assay [4] and in assay [5] were 1.05 ± 0.074 and 0.9395 ± 0.005, respectively.

`CN1[C@@H](CC(=O)c2ccccc2)CCC[C@H]1C[C@H](O)c1ccccc1`: the values for the cell viability in assay [1], in assay [2] and in assay [3] were 1.1 ± 0.13, 0.987 ± 0.061 and 1.05 ± 0.021, respectively. The “TCF/Wnt firefly luciferase reporter signal” value amounted to 0.998 ± 0.032 in assay [4] and 1.04 ± 0.098 in assay [5].

`CC1=CC2C(C(C)C)CCC(C)(O)C2CC1` (stereo not given): the values for the cell viability in assay [1], in assay [2] and in assay [3] were 0.97 ± 0.036, 0.929 ± 0.011 and 0.969 ± 0.013, respectively. Also, the “TCF/Wnt firefly luciferase reporter signal” value worked out at 1.02 ± 0.11 in assay [4] and 0.957 ± 0.025 in assay [5].

Consider `NCCS`, for which the cell viability in assay [1] came out at 1.02 ± 0.014; in assay [2] it was 1.07 ± 0.12; in assay [3], 1.035 ± 0.0071. The “TCF/Wnt firefly luciferase reporter signal” value is 1.21 ± 0.021 in assay [4] and 1.16 ± 0.092 in assay [5].

For `Cc1cc(-c2ccccc2)nnc1NCCN1CCOCC1`, the cell viability stood at 1.005 ± 0.0071 in assay [1], 0.946 ± 0.077 in assay [2] and 1.03 ± 0.014 in assay [3]. In addition, the “TCF/Wnt firefly luciferase reporter signal” value in assay [4] came out at 1.02 ± 0.035; in assay [5] it was 1.05 ± 0.057.

For the compound `COc1ccc(-c2coc3cc(O)ccc3c2=O)c(OC)c1O`, the values for the cell viability in assay [1], in assay [2] and in assay [3] were 1.01 ± 0.021, 1.03 ± 0.063 and 0.966 ± 0.076, respectively. The figures for the “TCF/Wnt firefly luciferase reporter signal” value in assay [4] and in assay [5] were 0.852 ± 0.047 and 0.975 ± 0.025, respectively.

Consider `CN1CCN(C2=Nc3ccccc3Oc3ccc(Cl)cc32)CC1`, for which the cell viability in assay [1] came out at 0.901 ± 0.22; in assay [2], 0.971 ± 0.055; in assay [3] it was 0.927 ± 0.0028. Further, the entries for the “TCF/Wnt firefly luciferase reporter signal” value in assay [4] and in assay [5] were 0.898 ± 0.21 and 0.89 ± 0.12, respectively.

As for `CC1(C)CC[C@]2(C)CC[C@]3(C)C(=CC[C@@H]4[C@@]5(C)CC[C@H](O)C(C)(C)[C@@H]5CC[C@]43C)[C@@H]2C1` [beta-AMYRIN], the cell viability is 1.01 ± 0.073 in assay [1], 0.962 ± 0.016 in assay [2] and 0.994 ± 0.093 in assay [3]. For the same compound, the “TCF/Wnt firefly luciferase reporter signal” value in assay [4] worked out at 0.913 ± 0.016; in assay [5], 0.9235 ± 0.0021.
